Source: PMC4081100, “A DNA-binding-site landscape and regulatory network analysis for NAC transcription factors in Arabidopsis thaliana”

What was measured:
Experiment in all cases: universal protein binding microarray (PBM); transcription factors of Arabidopsis thaliana; high values mean tight binding
Conditions in all cases: protein: recombinant; tags: GST; chain copies: 2; dsDNA, one strand shown
GST-ANAC092(1-176) = target: T1, GST-ANAC092(1-176) (Arabidopsis thaliana, UniProt Q9FKA0 1-176)
T1 sequence: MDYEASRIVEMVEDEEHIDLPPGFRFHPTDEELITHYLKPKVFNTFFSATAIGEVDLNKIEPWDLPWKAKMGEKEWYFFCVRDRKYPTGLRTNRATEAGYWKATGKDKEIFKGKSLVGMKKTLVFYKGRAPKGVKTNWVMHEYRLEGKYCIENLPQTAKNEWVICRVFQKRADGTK
Method in brief: (§1)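 Binding is expressed as the normalised enrichment score (E-score). Proteins carrying a GST tag, whether NAC-domain, full-length or DNA-binding-domain forms, were induced in cells, and zinc acetate was added for zinc-finger proteins. After purification on glutathione–Sepharose 4B and quantification by A280 or anti-GST western blot, each was applied in duplicate at 200 to 500 nM final to custom all-10-mer Agilent 4 × 180K arrays made double-stranded by primer extension. Gapped and ungapped 8-mers were scored.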

GST-NTL6(1-168) = GST-NTL6(1-168) (Arabidopsis thaliana, UniProt Q9SCK6 1-168)
Sequence of GST-NTL6(1-168) (Q9SCK6 1-168): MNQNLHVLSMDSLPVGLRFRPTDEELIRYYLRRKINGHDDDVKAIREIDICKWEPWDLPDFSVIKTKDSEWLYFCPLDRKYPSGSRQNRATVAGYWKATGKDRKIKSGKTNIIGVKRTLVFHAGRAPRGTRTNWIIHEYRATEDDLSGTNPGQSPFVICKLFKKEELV
Method in brief: as §1

GST-ANAC019 NAC domain = target: T2, GST-ANAC019 NAC domain (Arabidopsis thaliana, UniProt Q9C932 14-162)
T2 sequence: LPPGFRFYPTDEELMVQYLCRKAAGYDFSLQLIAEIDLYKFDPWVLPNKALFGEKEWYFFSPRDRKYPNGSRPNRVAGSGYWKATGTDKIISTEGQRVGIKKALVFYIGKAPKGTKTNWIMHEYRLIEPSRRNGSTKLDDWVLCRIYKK
Method in brief: as §1

GST-ANAC055(1-171) = target: T3, GST-ANAC055(1-171) (Arabidopsis thaliana, UniProt Q9LDY8 1-171)
T3 sequence: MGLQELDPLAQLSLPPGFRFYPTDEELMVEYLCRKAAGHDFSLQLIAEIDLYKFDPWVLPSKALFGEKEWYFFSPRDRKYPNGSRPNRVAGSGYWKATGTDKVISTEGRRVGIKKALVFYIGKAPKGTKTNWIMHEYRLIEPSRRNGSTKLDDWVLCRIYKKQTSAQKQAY
Method in brief: as §1

GST-ATAF1 NAC domain = target: T4, GST-ATAF1 NAC domain (Arabidopsis thaliana, UniProt Q39013 7-158)
T4 sequence: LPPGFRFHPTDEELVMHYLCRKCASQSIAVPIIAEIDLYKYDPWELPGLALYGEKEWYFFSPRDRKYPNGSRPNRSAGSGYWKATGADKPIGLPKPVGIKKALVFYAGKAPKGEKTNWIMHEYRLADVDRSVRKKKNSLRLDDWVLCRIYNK
Method in brief: as §1

[1] = target: T5, GST-ANAC092(1-285) full length (Arabidopsis thaliana, UniProt Q9FKA0 1-285)
T5 sequence: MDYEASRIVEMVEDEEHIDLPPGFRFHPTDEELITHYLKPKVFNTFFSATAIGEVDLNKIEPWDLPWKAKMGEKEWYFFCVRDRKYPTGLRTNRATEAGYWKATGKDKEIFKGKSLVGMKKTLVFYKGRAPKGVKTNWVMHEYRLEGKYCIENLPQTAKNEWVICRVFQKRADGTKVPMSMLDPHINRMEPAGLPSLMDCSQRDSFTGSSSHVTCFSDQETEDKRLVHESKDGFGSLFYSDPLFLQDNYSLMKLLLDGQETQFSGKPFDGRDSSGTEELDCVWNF
Method in brief: as §1

GST-NAP(1-166) = target: T6, GST-NAP(1-166) (Arabidopsis thaliana, UniProt O49255 1-166)
T6 sequence: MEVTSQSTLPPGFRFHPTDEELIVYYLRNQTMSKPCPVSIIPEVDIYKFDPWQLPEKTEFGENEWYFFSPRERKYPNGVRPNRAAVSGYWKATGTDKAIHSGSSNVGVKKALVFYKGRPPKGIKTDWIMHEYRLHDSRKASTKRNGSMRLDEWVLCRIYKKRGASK
Method in brief: as §1

GST-NST2(1-184) = target: T7, GST-NST2(1-184) (Arabidopsis thaliana, UniProt Q9M274 1-184)
T7 sequence: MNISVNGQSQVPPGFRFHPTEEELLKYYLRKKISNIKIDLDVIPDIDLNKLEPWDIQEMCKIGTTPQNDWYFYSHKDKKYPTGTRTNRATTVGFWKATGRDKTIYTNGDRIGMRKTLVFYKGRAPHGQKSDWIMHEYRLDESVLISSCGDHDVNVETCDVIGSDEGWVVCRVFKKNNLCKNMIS
Method in brief: as §1

GST-NTL8 NAC domain = target: T8, GST-NTL8 NAC domain (Arabidopsis thaliana, UniProt Q9XIN7 14-156)
T8 sequence: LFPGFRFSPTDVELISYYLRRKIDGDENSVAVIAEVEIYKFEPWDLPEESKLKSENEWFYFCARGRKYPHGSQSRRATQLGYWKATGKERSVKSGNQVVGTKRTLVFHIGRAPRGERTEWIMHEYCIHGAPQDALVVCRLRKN
Method in brief: as §1

GST-SND1(1-203) = target: T9, GST-SND1(1-203) (Arabidopsis thaliana, UniProt Q9LPI7 1-203)
T9 sequence: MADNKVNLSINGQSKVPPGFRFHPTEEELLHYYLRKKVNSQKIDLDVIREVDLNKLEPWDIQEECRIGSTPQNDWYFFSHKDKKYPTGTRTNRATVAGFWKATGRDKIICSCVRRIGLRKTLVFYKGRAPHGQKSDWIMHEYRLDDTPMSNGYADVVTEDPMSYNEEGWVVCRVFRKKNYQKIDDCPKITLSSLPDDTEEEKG
Method in brief: as §1

GST-VND3 NAC domain = target: T10, GST-VND3 NAC domain (Arabidopsis thaliana, UniProt Q9FH59 12-162)
T10 sequence: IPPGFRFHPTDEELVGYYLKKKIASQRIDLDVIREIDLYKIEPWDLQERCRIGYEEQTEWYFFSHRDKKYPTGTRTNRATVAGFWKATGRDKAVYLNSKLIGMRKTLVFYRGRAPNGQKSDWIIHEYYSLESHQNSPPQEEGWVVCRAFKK
Method in brief: as §1

GST-VND7 NAC domain = target: T11, GST-VND7 NAC domain (Arabidopsis thaliana, UniProt Q9C8W9 9-158)
T11 sequence: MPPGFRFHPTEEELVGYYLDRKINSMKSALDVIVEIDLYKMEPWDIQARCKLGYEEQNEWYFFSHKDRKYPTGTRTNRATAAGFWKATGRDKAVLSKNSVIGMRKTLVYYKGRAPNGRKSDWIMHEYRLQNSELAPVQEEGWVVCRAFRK
Method in brief: as §1

Sequence | binding signal (GST-ANAC092(1-176)) [E-score] | binding signal (GST-NTL6(1-168)) [E-score] | binding signal (GST-ANAC019 NAC domain) [E-score] | binding signal (GST-ANAC055(1-171)) [E-score] | binding signal (GST-ATAF1 NAC domain) [E-score] | binding signal [1] [E-score] | binding signal (GST-NAP(1-166)) [E-score] | binding signal (GST-NST2(1-184)) [E-score] | binding signal (GST-NTL8 NAC domain) [E-score] | binding signal (GST-SND1(1-203)) [E-score] | binding signal (GST-VND3 NAC domain) [E-score] | binding signal (GST-VND7 NAC domain) [E-score]
ATTGAGTA | 0.329 | 0.135 | 0.143 | 0.176 | 0.251 | 0.365 | 0.0897 | 0.312 | 0.129 | 0.404 | 0.282 | 0.258
ACGTAATA | 0.425 | 0.176 | 0.351 | 0.375 | 0.276 | 0.434 | 0.346 | 0.298 | 0.142 | 0.387 | 0.377 | 0.273
AAGTAAAG | 0.275 | 0.432 | 0.107 | 0.168 | 0.189 | 0.32 | 0.0549 | 0.265 | 0.27 | 0.328 | 0.175 | 0.181
GTACGCTA | 0.428 | 0.0905 | 0.124 | 0.165 | 0.238 | 0.449 | 0.219 | 0.288 | 0.129 | 0.447 | 0.15 | 0.233
CACGTTTC | 0.424 | 0.107 | 0.381 | 0.375 | 0.383 | 0.432 | 0.332 | 0.286 | 0.217 | 0.299 | 0.262 | 0.298
AAGTAAGC | 0.284 | 0.404 | 0.104 | 0.158 | 0.199 | 0.358 | 0.0599 | 0.171 | 0.337 | 0.361 | 0.21 | 0.272
GTACGAAA | 0.38 | 0.184 | 0.267 | 0.274 | 0.24 | 0.413 | 0.247 | 0.285 | 0.116 | 0.277 | 0.294 | 0.196
